An excerpt weighted towards active compounds, which were near 5.7% of everything screened.
GRIN3A LBD mod – modulates the human NR3A ligand-binding domain; NR3A LBD differential scanning fluorimetry, Tm shift; 0% = protein alone, 100% = glycine-bound protein; Tm shift relative to glycine control, % at 25 µM; 340,000 compounds, 2.5% hits; AID 1259313;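 active = melting temperature shift of at least 10% of the positive control shift, at one fixed dose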
Myeloid diff 2 – promotes myeloid progenitor differentiation; ER-HoxA9 myeloid progenitors, lysozyme-GFP differentiation, flow cytometry; calls only at 10 µM; 360,000 compounds, 1% hits; AID 624256;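 active = normalized GFP-positive differentiation at or above the plate's own cutoff, the solvent-only control mean plus 3 SD; inconclusive = no clear call, values can overlap the other calls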;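 note: cells exposed to compound for four days before flow analysis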
rCAG RNA binder – r(CAG) repeat RNA binding; inhibition, % at 3 µM; 370,000 compounds, 1.3% hits; TO-PRO-1 dye displacement fluorescence; AID 651821;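 active = inhibition above the plate cutoff, the mean of all test compounds on that plate plus 3 SD, cut at about 35% in these data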;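 note: 0% = DMSO alone and 100% = 100 µM mitoxantrone as full dye displacement; higher means more dye released from RNA so lower well fluorescence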
MPTP block – blocks calcium-induced mitochondrial swelling | isolated mouse mitochondria, Ca2+ swelling absorbance, 30 min | inhibition, % at 10 µM | 360,000 compounds, 1.4% hits | AID 602449;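 active = inhibition of 50% or more, scaled per plate between neutral and stimulator controls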;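 note: 0% = DMSO wells given calcium and 100% = 1 mM EGTA wells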
FAS-TE inh – FAS thioesterase (human) inhibition | P49327 | recombinant FAS-TE, OMFH fluorogenic substrate, fluorescence endpoint | inhibition, % at 15 µM | 360,000 compounds, 0.67% hits | AID 602261;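 active = compounds whose normalised, plate-corrected inhibition of enzyme fluorescence in the single-dose primary screen is 50% or more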;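 note: 0% = DMSO with enzyme and 100% = substrate without enzyme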
rCAG bind conf – r(CAG) RNA repeat binding, confirmation; shares compounds with rCAG RNA binder; TO-PRO-1 dye displacement fluorescence; inhibition, % at 3 µM; 4,300 compounds, 70% hits; AID 652065;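 active = inhibition above a per-plate cutoff, the mean inhibition of sample wells plus 3 SD, cut at about 35% in these data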;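 note: loss of TO-PRO-1 fluorescence as compound displaces dye from 1x1 AA loop RNA; 0% = DMSO only wells and 100% = 100 µM mitoxantrone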
DNA CAG counter – DNA CAG dye complex inhibition counter-screen; shares compounds with rCAG RNA binder; d(CAG) DNA oligo TO-PRO-1 dye displacement, fluorescence; inhibition, % at 3 µM; 4,300 compounds, 94% hits;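 active = inhibition above its plate's cutoff, the mean test-well inhibition plus 3 SD, cut at about 4.8% in these data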;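 note: 0% = DNA dye mix with DMSO and 100% = 100 µM mitoxantrone; hits displace the dye from DNA and so lower well fluorescence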
DNA CAG DR – DNA CAG dye complex inhibition, dose response counter-screen; 250 compounds, 20% hits; DNA CAG/GTC duplex TO-PRO-1 dye displacement fluorescence; IC50, µM; shares compounds with rCAG RNA binder; in the data active = IC50 below about 10 µM
An asterisk follows results filed as active; i = inactive; ? = inconclusive; . = no result shown; + = active, no number.

SMILES | GRIN3A LBD mod | Myeloid diff 2 | rCAG RNA binder | MPTP block | FAS-TE inh | rCAG bind conf | DNA CAG counter | others
CC1=N/C(=C\c2ccc([N+](=O)[O-])cc2)C(=O)N1c1ccc(C)c(Cl)c1 | . | . | 6.9 | . | . | . | .
C=CCOC(=O)c1cc(-c2ccc(/C=C3\C(=O)NC(=O)C(C#N)=C3C)o2)ccc1Cl | -0.6 | i | 62.6* | -12.5 | 6.9 | 87.4* | 51.0*
Cc1sc(NC(=O)C2CC=CCC2C(=O)O)c(C(=O)OC(C)C)c1C (configuration not stated) | -2.1 | i | 40.8* | 2.0 | -4.8 | 32.7 | 5.8*
CCC(C)n1c(NC(=O)c2ccccc2)c(C#N)c2nc3ccccc3nc21 (configuration not stated) | 3.0 | + | 38.1* | 2.6 | 18.0 | 68.2* | 30.9*
CCNC(=S)NNC(=O)c1cc(-c2ccc(OCC)cc2)nc2ccccc12 | 1.3 | i | 42.5* | 1.6 | 6.2 | 48.0* | 16.5*
CC(=O)CC1c2cc(F)ccc2C=C(c2ccsc2)N1c1ccc(-c2cccnc2)cc1 (configuration not stated) | . | i | 9.9 | 1.3 | 23.0 | . | .
CS(=O)(=O)c1ccc(C(=O)OCC(=O)NC23CC4CC(CC(C4)C2)C3)cc1[N+](=O)[O-] | -2.4 | i | -0.4 | 0.9 | 23.6 | . | .
CC1(C(=O)NS(=O)(=O)c2ccc(C#N)cc2)CCN1C(=O)C1(c2ccc(Cl)cc2)CC1 (configuration not stated) | . | i | 17.4 | 0.6 | 3.1 | . | .
O=C(C1=NN(c2ccccc2)C2C(=O)N(c3ccccc3)C(=O)C12)c1ccccc1 (configuration not stated) | 2.5 | i | 6.4 | 1.2 | 23.9 | . | .
COc1cccc(OC)c1C(=O)NC(=S)Nc1ccc(S(=O)(=O)Nc2nccs2)cc1 | -15.9 | i | 59.3* | -0.8 | -12.4 | 40.0* | 15.8*
O=C(Cn1cc(COc2ccc(Cl)c(Cl)c2)nn1)NS(=O)(=O)c1ccccc1C(F)(F)F | . | i | 59.5* | 0.4 | 0.8 | 63.3* | 15.7*
Cc1noc(NS(=O)(=O)c2ccc(NC(=O)c3cc(S(=O)(=O)N(C)c4ccccc4)ccc3Cl)cc2)c1C | 0.2 | i | 76.8* | -0.2 | 0.9 | 75.8* | 40.8*
COC(=O)CC1=NN(c2ccc(OC)cc2)C(=O)C1 | -1.3 | i | 42.7* | 1.1 | -0.9 | 2.4 | 0.1
CCOC(=O)Cn1c2ccccc2n2nc(CCC(=O)O)c(=O)nc12 | -2.1 | i | 1.2 | -0.7 | -2.2 | . | .
CN(C(=O)COC(=O)c1cc(=O)[nH]c2ccccc12)c1ccccc1 | -0.6 | i | -0.9 | 0.5 | -8.5 | . | .
O=C(Nc1ccc(F)c(Cl)c1)c1ccccc1 | -11.9 | i | 0.0 | -0.9 | 6.7 | . | .
COc1cccc(-c2coc3cc4oc(=O)c(CCC(=O)O)c(C)c4cc23)c1 | -0.1 | i | 46.8* | 0.6 | -4.3 | 47.2* | 14.2*
Cc1ccc(C)n1NC(=O)c1ccccc1[N+](=O)[O-] | -0.5 | i | 16.3 | -0.9 | -1.8 | . | .
Cc1ccc(C2c3[nH]c4ccccc4c3C[C@H]3C(=O)N(c4ccccc4C(=O)N4CCC[C@@H]4C(=O)O)C(=O)N23)cc1 (some centres not stated) | -1.1 | i | 39.2* | -0.5 | -2.3 | 56.8* | 19.4*
Cc1cccc(-c2cccc3c4c([nH]c23)[C@@H]2C[C@H](N(C)C(=O)c3ccco3)[C@H]([C@H](C)O)CN2CC4)c1 | . | . | 3.5 | . | . | . | .
O=C(O)Cc1sc(Nc2ccc(Cl)cc2)nc1-c1cccs1 | 4.5 | . | 57.8* | . | . | 53.8* | 29.3* | DNA CAG DR=5.96*
COc1cc(/C=C2\C(=N)N3N=C(S(C)(=O)=O)SC3=NC2=O)ccc1OC(=O)c1cccs1 | 1.8 | i | 51.9* | 0.2 | 6.0 | 85.6* | 63.1*
Cc1nn(-c2cccc(C(F)(F)F)c2)c(Cl)c1/C=N/Nc1cccc(C(=O)O)c1 | -0.6 | i | 44.0* | -0.1 | 45.3 | 57.2* | 19.2*
CC(=O)COc1ncn(-c2ccccc2)n1 | 1.7 | ? | 7.8 | -4.4 | -4.0 | . | .

From PubChem BioAssay
